This experiment relates to Plasmodium falciparum NF54. Briefly: growth inhibition relative to untreated control; higher = more inhibition. The conditions noted are these: 72 h. An outline of the steps:
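Two media were used: minimal RPMI, and minimal RPMI carrying the chorismate end-products folate, pABA, pHBA, tyrosine, phenylalanine and tryptophan at 2.2 μM, 7.3 μM, 7.3 μM, 111 μM and 90 μM for the first five. In these media, P. falciparum NF54 ring stages (1% hematocrit, 1% parasitemia, 100 μL/well) were exposed in dark 96-well half-area plates to a single 5 μM or 1 μM test-compound dose for 72 h at 37 °C. Growth inhibition was then assessed with SYBR Green against untreated wells, subtracting background from uninfected erythrocytes.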

The mark [1] stands for this setting: 1 µM, MM + chorismate end-products (CM screening medium).
The mark [2] stands for this setting: 5 µM, MM + chorismate end-products (CM screening medium).

Structures are written as SMILES.

For `CC(C)n1ncc2c(C(=O)NCC(c3cccs3)N3CCOCC3)cc(-c3ccccc3)nc21` (stereo not drawn), the growth inhibition is, setting by setting: under setting [1], 10%; (1 µM, minimal medium (MM)) 9.61%; under setting [2], 42.4%; (5 µM, minimal medium (MM)) 14.2%.

Regarding `CC(C)(C)n1nc(-c2ccccc2)c2c(N)ncnc21`, the growth inhibition is, setting by setting: under setting [1], 20.8%; (1 µM, minimal medium (MM)) 20.3%; under setting [2], 38.5%; (5 µM, minimal medium (MM)) below 0%.

In the case of `CC(C)(C(=O)Nc1ccc(F)cc1)n1cc(-c2ccccc2F)cn1`, the growth inhibition under setting [1] turned out to be 0.0824%; the growth inhibition (1 µM, minimal medium (MM)) was below 0%; the growth inhibition under setting [2] was determined as 5%; the growth inhibition (5 µM, minimal medium (MM)) was 15.7%.

In the case of `Nc1nc2cc(-c3cncc(Oc4ccc(F)cc4)c3)ccc2[nH]1`, the growth inhibition under setting [1] came to 76.1%; the growth inhibition (1 µM, minimal medium (MM)) is 67.8%; the growth inhibition under setting [2] amounted to 94.9%; the growth inhibition (5 µM, minimal medium (MM)) is 95.6%.

On to `Cc1cc(Nc2ccncc2)n2nc(C)c(-c3ccccc3Cl)c2n1`, for which the growth inhibition by setting is: under setting [1], 95.7%; (1 µM, minimal medium (MM)) 94.2%; under setting [2], 94%; (5 µM, minimal medium (MM)) 92.2%.

As for `COc1cccc(OCC(=O)c2ccc(Br)cc2)c1`, the growth inhibition is, setting by setting: under setting [1], below 0%; (1 µM, minimal medium (MM)) below 0%; under setting [2], below 0%; (5 µM, minimal medium (MM)) below 0%.

Turning to `C[C@H](C(N)=O)N1CCCC[C@H]1c1ccc(OCc2cccc(F)c2)cc1`, the growth inhibition under setting [1] came out at 18.3%; the growth inhibition (1 µM, minimal medium (MM)) is 3.3%; the growth inhibition under setting [2] was below 0%; the growth inhibition (5 µM, minimal medium (MM)) is below 0%.

As to `COc1ccc(OC(C)C(=O)Nc2ccc(Cl)cc2C)cc1` (stereo not drawn), the growth inhibition under setting [1] was 30%; the growth inhibition (1 µM, minimal medium (MM)) turned out to be 15.2%; the growth inhibition under setting [2] is below 0%; the growth inhibition (5 µM, minimal medium (MM)) is below 0%.

For `CCOc1ccccc1C(=O)Nc1cccc(-c2nc3ncccn3c2C)c1`, the growth inhibition reads like this: under setting [1], 75.8%; (1 µM, minimal medium (MM)) 76.7%; under setting [2], 95.8%; (5 µM, minimal medium (MM)) 85.4%.

With `CCOC(=O)c1c(NC(=O)c2c(F)c(F)c(F)c(F)c2F)sc(C(N)=O)c1C`, the growth inhibition runs as follows: under setting [1], 28.3%; (1 µM, minimal medium (MM)) below 0%; under setting [2], 14.8%; (5 µM, minimal medium (MM)) 13.1%.

As for `Cc1ccc(Oc2ccc(NC(=O)CNc3ccccc3N3CCCC3=O)cc2)cc1`, the growth inhibition by setting is: under setting [1], 85.2%; (1 µM, minimal medium (MM)) 87.4%; under setting [2], 98.3%; (5 µM, minimal medium (MM)) 91.8%.

Take `Cc1ccc(S(=O)(=O)n2cc(-c3ccnc(N)c3)c3cc(Br)cnc32)cc1`: the growth inhibition was 95.2% under setting [1]; above 100% (1 µM, minimal medium (MM)); 97.8% under setting [2]; 95.2% (5 µM, minimal medium (MM)).

(Values after the supplement of paper PMC6763611.)
